Compound activity: PubChem, National Center for Advancing Translational Sciences (NCATS)
HEK293 tox: kills HEK 293 cells. HEK 293 viability, ATP luminescence (CellTiter-Glo), 48-72 h. Potency, µM (titrated, usually from 115 µM), actives largely listed as inhibitors. hit rate 6.6% among 94,000. AID 1345083; note: nearly all actives have a fitted effect of over 60% in size
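Viability of HEK 293 cells, plated at 250 cells/well, was judged by cellular ATP after compound treatment for 48 or 72 hr. Luminescence was imaged 10 min after CellTiter-Glo addition at room temperature.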
hNpr1 antagonist: human Npr1 receptor antagonism; AID 1347048; P16066; Potency, µM (titrated, usually from 46.3 µM), usual class: inhibitors; hit rate 1.6% among 76,000; HEK293 hNpr1 GloSensor cGMP, ANP-stimulated luminescence; calls by dose curve; note: nearly all actives have a fitted effect of over 60% in size
Target sequence (P16066 whole entry, looked up): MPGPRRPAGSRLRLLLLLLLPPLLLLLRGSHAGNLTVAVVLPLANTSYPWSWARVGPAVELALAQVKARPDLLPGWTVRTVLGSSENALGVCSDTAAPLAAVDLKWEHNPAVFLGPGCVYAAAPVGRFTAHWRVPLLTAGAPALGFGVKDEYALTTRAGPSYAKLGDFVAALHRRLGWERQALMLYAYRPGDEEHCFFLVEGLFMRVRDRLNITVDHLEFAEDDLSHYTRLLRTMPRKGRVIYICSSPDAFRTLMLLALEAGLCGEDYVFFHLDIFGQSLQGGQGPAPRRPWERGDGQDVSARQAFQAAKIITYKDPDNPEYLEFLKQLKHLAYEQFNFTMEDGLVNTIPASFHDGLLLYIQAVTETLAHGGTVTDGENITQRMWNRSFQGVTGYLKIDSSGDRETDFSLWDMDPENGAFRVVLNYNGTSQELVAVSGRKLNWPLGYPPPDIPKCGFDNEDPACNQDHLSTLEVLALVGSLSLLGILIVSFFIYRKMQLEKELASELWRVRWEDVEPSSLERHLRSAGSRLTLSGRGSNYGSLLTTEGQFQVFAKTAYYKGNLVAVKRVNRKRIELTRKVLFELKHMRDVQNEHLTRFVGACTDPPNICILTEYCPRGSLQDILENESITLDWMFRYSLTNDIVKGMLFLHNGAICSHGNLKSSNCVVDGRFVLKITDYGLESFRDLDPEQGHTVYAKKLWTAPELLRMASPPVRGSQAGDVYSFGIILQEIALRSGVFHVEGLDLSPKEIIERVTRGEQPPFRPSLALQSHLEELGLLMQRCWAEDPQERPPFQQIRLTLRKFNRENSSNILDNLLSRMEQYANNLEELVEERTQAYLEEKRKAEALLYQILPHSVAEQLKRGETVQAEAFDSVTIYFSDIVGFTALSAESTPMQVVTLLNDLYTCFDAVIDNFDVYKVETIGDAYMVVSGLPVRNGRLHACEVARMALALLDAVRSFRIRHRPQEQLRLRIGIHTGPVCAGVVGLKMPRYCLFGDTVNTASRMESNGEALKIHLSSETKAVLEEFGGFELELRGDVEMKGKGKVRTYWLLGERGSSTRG
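HEK293 cells stably expressing human Npr1 and cGMP GloSensor pGS-40F, loaded 2 h with 2% GloSensor reagent, given compound 30 min at room temperature. Luminescence read before and 20 min after 0.1 nM hNppA.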
FLuc inh: Photinus pyralis luciferase inhibition; AID 1347043; purified P. pyralis luciferase, luminescence, biochemical; P08659; hit rate 2.5% among 76,000; Potency, µM (doses to about 115 µM), usual class: inhibitors; note: nearly all actives have a fitted effect of over 65% in size
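Purified P. pyralis luciferase (10nM final) in 50mM Tris acetate pH 7.5, 10mM Mg acetate, 0.01% Tween-20, 0.05% BSA with 10uM D-luciferin and 10uM ATP. Compounds titrated qHTS. Luminescence imaged on CCD.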
NIH3T3 tox: NIH 3T3 cell cytotoxicity; AID 1345082; NIH 3T3 viability, CellTiter-Glo ATP luminescence, 48-72 h; hit rate 4.3% among 94,000; Potency, µM (highest dose often 96.7 µM), hits mostly inhibitors; note: nearly all actives have a fitted effect of over 55% in size
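Luminescent ATP readout (CellTiter-Glo, 10 min RT) after 48 or 72 hr compound exposure of NIH 3T3 cells seeded at 400 cells/well in 1536-well format; quantitative HTS.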
Numbers stand for hits. In the library only some 11% were active in any assay of this set; here they are far more common. Unless noted, calls come from the whole dose curve; as a rule, active = well fitted curve in the direction sought with a large enough effect; inconclusive = small, poorly fitted or top-dose-only effect, or another doubt; inactive = no such curve, though single readings can be large; an effect the other way counts as inactive or inconclusive.

Results for CCCN(C)c1nccnc1OC1CCN(C(=O)C(CC)CC)C1 (centres undefined) ?
HEK293 tox: inconclusive; hNpr1 antagonist: inactive; FLuc inh: 31.6µM; NIH3T3 tox: inconclusive

Results for COc1ccc(-c2nc(-c3c(C)noc3C)cc3c2cc(C)n3CCN(C)C)cn1 ?
HEK293 tox: 79µM; hNpr1 antagonist: inactive; FLuc inh: inactive; NIH3T3 tox: inconclusive

Results for Cc1ccc(CN2CCc3nc(C(=O)Nc4cccnc4)oc3CC2)o1 ?
HEK293 tox: inconclusive; hNpr1 antagonist: inactive; FLuc inh: inconclusive; NIH3T3 tox: inactive

How did Cc1noc2c(NCCN(C)C)cc(-c3ccccn3)nc12 do in these assays?
HEK293 tox: 79µM; hNpr1 antagonist: inactive; FLuc inh: inactive; NIH3T3 tox: inconclusive

How did C1=CC[C@H]2CN(c3nccc(-c4ccccn4)n3)C[C@H]2C1 do in these assays?
HEK293 tox: 45µM; hNpr1 antagonist: inactive; FLuc inh: inactive; NIH3T3 tox: inconclusive

Results for CCc1nc2c(c(-c3ccc(O)cc3)n1)CCN(Cc1ccccc1C(F)(F)F)CC2 ?
HEK293 tox: inconclusive; hNpr1 antagonist: inactive; FLuc inh: inactive; NIH3T3 tox: 40µM

How did COc1ccc(C(=O)N2CCN(CCn3nc4n(c3=O)CCCC4)CC2)cc1 do in these assays?
HEK293 tox: inactive; NIH3T3 tox: inactive

What do the screens show for `COCC1CN(C(=O)NCc2cccc(OC)c2)CC12CCNCC2` (centres undefined)?
HEK293 tox: inactive; hNpr1 antagonist: inactive; FLuc inh: inactive; NIH3T3 tox: inactive

What do the screens show for `CNC(=O)[C@H]1C[C@]2(CCCCN(CCO)C2=O)N(C(=O)Cc2cccs2)[C@H]1c1ccco1`?
HEK293 tox: 35µM; NIH3T3 tox: inconclusive

What do the screens show for `OC[C@@H]1CN(Cc2ccoc2)C[C@H]1c1nc(-c2ccncc2)no1`?
HEK293 tox: inconclusive; hNpr1 antagonist: inactive; FLuc inh: inconclusive; NIH3T3 tox: inactive

How did O=C(Nc1ccc(OC(F)(F)F)cc1)c1cc(-c2ccc[nH]2)n[nH]1 do in these assays?
HEK293 tox: 13µM; hNpr1 antagonist: inactive; FLuc inh: inconclusive; NIH3T3 tox: 25µM

Results for Cc1noc2c(NCCN(C)C)cc(-c3ccc(F)cc3)nc12 ?
HEK293 tox: inconclusive; hNpr1 antagonist: inactive; FLuc inh: inactive; NIH3T3 tox: 40µM

What do the screens show for `O=C(NCC1CCCO1)c1ccc(-c2ccc(N3CCCCC3)nc2)cc1` (centres undefined)?
HEK293 tox: inactive; hNpr1 antagonist: inactive; FLuc inh: inconclusive; NIH3T3 tox: inactive

What do the screens show for `COCc1cn([C@H]2CO[C@H]3[C@@H]2OC[C@H]3OC(=O)Nc2cccc(C(F)(F)F)c2)nn1`?
HEK293 tox: 79µM; hNpr1 antagonist: inactive; FLuc inh: inactive; NIH3T3 tox: inconclusive

How did O=C(NCCNC(=O)c1ccc(-c2cccc(C(F)(F)F)c2)cc1)Nc1ccc(Cl)cc1 do in these assays?
HEK293 tox: inactive; NIH3T3 tox: inactive

How did O=C(c1ccccn1)N1CCC2(CC1)NC(=O)N(Cc1ccccc1Cl)C2=O do in these assays?
HEK293 tox: inactive; hNpr1 antagonist: inactive; FLuc inh: inactive; NIH3T3 tox: inactive

Results for Cn1ncc2c(C(=O)NCCc3cccc(F)c3)cc(-c3ccccc3C(F)(F)F)nc21 ?
HEK293 tox: 40µM; NIH3T3 tox: inconclusive

What do the screens show for `O=C(O)CCC(=O)N1CCCC2(Cc3ccccc3N(C(=O)C3CCCC3)C2)C1` (centres undefined)?
HEK293 tox: inactive; NIH3T3 tox: inconclusive

How did CC(C)CCN1CCOc2cc(C(=O)NCCOc3ccccc3)ccc2C1 do in these assays?
HEK293 tox: 100µM; hNpr1 antagonist: inactive; FLuc inh: inactive; NIH3T3 tox: inconclusive

How did O=C(NCc1ccccc1)c1nc2sccn2c1-c1ccc(F)cc1 do in these assays?
HEK293 tox: inactive; NIH3T3 tox: inactive

How did CC(NC(=O)c1noc(-c2ccc(F)cc2)n1)c1ccccc1 (centres undefined) do in these assays?
HEK293 tox: inactive; hNpr1 antagonist: inactive; FLuc inh: inactive; NIH3T3 tox: inactive

Results for Cc1ccc(C(=O)N2C[C@@H](N)C[C@H]2C(=O)NC(C)C)cc1N1CCNC1=O ?
HEK293 tox: inactive; hNpr1 antagonist: inactive; FLuc inh: inactive; NIH3T3 tox: inactive

Results for Cc1ccc2c(n1)N(C)[C@H](CO)CCN(Cc1ccc(C(F)(F)F)cc1)C2 ?
HEK293 tox: 35.5µM; hNpr1 antagonist: inactive; FLuc inh: inactive; NIH3T3 tox: 63.1µM

What do the screens show for `COc1ccccc1-c1nc2nccc(-c3cc4ccccc4o3)n2n1`?
HEK293 tox: 89µM; hNpr1 antagonist: inactive; FLuc inh: inactive; NIH3T3 tox: inconclusive

Results for Cc1cc(C(=O)N2CC[C@H](NC(=O)c3snnc3C)C[C@H]2C(=O)N[C@@H](Cc2cccs2)C(N)=O)n(C)n1 ?
HEK293 tox: inactive; hNpr1 antagonist: inactive; FLuc inh: inactive; NIH3T3 tox: inactive

What do the screens show for `CC(=O)Nc1ccc(C(=O)N[C@@H]2CCOC[C@H]2OCc2ccccn2)cc1`?
HEK293 tox: inactive; hNpr1 antagonist: inactive; FLuc inh: inactive; NIH3T3 tox: inactive

What do the screens show for `Cc1nn(-c2ccccc2)c2c1C(C)N(CC1CN(C(=O)c3ccc4c(c3)OCO4)C1)C2=O` (centres undefined)?
HEK293 tox: inconclusive; NIH3T3 tox: 20µM

How did COc1ccc(C2Cn3nnc(C(=O)N4CCN(C(=O)c5ccccc5C)CC4)c3CO2)cc1 (centres undefined) do in these assays?
HEK293 tox: inconclusive; hNpr1 antagonist: inactive; FLuc inh: inactive; NIH3T3 tox: inactive

What do the screens show for `COc1cccc(CC(=O)N2CCCN(c3cc(-c4ccccc4)[nH]n3)CC2)c1`?
HEK293 tox: 35µM; hNpr1 antagonist: inactive; FLuc inh: inactive; NIH3T3 tox: inconclusive

What do the screens show for `COc1ccc(-c2noc(-c3ncn4c3COC(c3ccc(F)cc3)C4)n2)cc1OC` (centres undefined)?
HEK293 tox: inconclusive; hNpr1 antagonist: inactive; FLuc inh: inactive; NIH3T3 tox: 28.2µM

How did CCc1nc2c(=O)n(CC(=O)NCCC3=CCCCC3)nc(C)c2s1 do in these assays?
HEK293 tox: inactive; hNpr1 antagonist: inactive; FLuc inh: inactive; NIH3T3 tox: inactive

Results for COc1ccccc1Nc1ccnc(N2CCCC(C(=O)NCC3CC3)C2)n1 (centres undefined) ?
HEK293 tox: inconclusive; NIH3T3 tox: 35µM

Results for COc1ccccc1CNC(=O)[C@@H](C)C1CC[C@@]2(C)CC[C@H](NC(=O)C3CCCCC3)[C@@H](C)[C@@H]2[C@H]1O (some centres undefined) ?
HEK293 tox: inconclusive; hNpr1 antagonist: inactive; FLuc inh: inactive; NIH3T3 tox: inconclusive

Results for CO[C@H]1C(=O)N(C2CCN(S(=O)(=O)c3cccnc3)CC2)[C@H]1c1ccncc1 ?
HEK293 tox: inactive; hNpr1 antagonist: inactive; FLuc inh: inactive; NIH3T3 tox: inactive

How did Cc1noc(C)c1-c1cc2c(cc(C)n2CCN(C)C)c(-c2ccc(CO)cc2)n1 do in these assays?
HEK293 tox: 79µM; hNpr1 antagonist: inactive; FLuc inh: inactive; NIH3T3 tox: inconclusive

How did CCOc1ccc(CC(=O)N2CCC(Cc3nc(C(C)C)no3)CC2)cc1OCC do in these assays?
HEK293 tox: inconclusive; hNpr1 antagonist: inactive; FLuc inh: inactive; NIH3T3 tox: inconclusive

What do the screens show for `COC[C@@H]1[C@H](C(=O)NCc2ccccc2C)CCC(=O)N1C`?
HEK293 tox: inactive; NIH3T3 tox: inactive
